Results taken from PubChem BioAssay (NCI).
About 83,000 compounds went through this panel and 20% of them were active in at least one assay; those are over-represented in the sample as a whole.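 Results are percent growth after 48 hours of single-concentration exposure. 100 means growth as in untreated cells, lower positive values show inhibition; negative values down to -100 show cell death.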 Unmarked numbers belong to inactive results. Calls of active or inactive are those of the source. How the source made its calls: active means growth percent below 10; inactive means the rest.

Assays:
Experiment in all cases: NCI-60 one-dose screen, 48 h (100 = growth as untreated, 0 = no growth, -100 = all killed)
Settings in all cases: 10 µM
[1] = test system: DU-145 prostate
[2] = test system: K-562 leukemia
[3] = test system: MDA-MB-231 breast
[4] = test system: RXF 393 renal
[5] = test system: SF-268 CNS
[6] = test system: SF-295 CNS
[7] = test system: SF-539 CNS
[8] = test system: UACC-257 melanoma
[9] = test system: M14 melanoma
[10] = test system: HCT-15 colon
[11] = test system: HT29 colon
[12] = test system: SNB-75 CNS
[13] = test system: U251 CNS
[14] = test system: PC-3 prostate
[15] = test system: UACC-62 melanoma
[16] = test system: LOX IMVI melanoma
[17] = test system: SK-MEL-28 melanoma
[18] = test system: SK-MEL-5 melanoma
[19] = test system: SNB-19 CNS

SMILES	growth [1]	growth [2]	growth [3]	growth [4]	growth [5] [%]	growth [6]	growth [7]	growth [8] [%]	growth [9]	growth [10] [%]	growth [11]	growth [12]	growth [13] [%]	growth [14] [%]	growth [15] [%]	growth [16] [%]	growth [17] [%]	growth [18]	growth [19] [%]
COc1cc(Cn2c(-c3ccccc3)c(Cl)c3c2-c2oncc2CC3)cc(OC)c1	95.9%	12.9%	67.5%	115%	68.8	61%	93.9%	86	79%	80.8	56.1%	94.8%	37.3	60.8	55.4	73.8	92.3		
COc1cc(-c2n/c(=C\c3c(O)[nH]c4ccccc34)cc3c2=Nc2ccccc2-3)cc(OC)c1OC	11.5%	6.57% (active)	10.8%	-22.3% (active)	19.3	8.6% (active)	1.21% (active)	56.2	-5.09% (active)	14.3	4.2% (active)	5.55% (active)	12.5	30.2	40	25.8	42.8	2.12% (active)	
COc1ccc(Cn2cc3c(c2-c2ccccc2)CC(C)(C)c2cnoc2-3)cc1	37.6%	18%	57.6%	20.3%	40.9	-10.7% (active)	6.34% (active)	58.3	40.1%	34.8			43.8		54.6	35.1	58.7		55.2
Oc1ccc(Cn2cc3c(c2-c2ccccc2)CCc2cnoc2-3)cc1	106%	70%	81.5%	110%	106	82%	94.5%	92.2	89.5%	100		91.9%	88.9	87.3	70.3	88.7	101	89.9%	99.2
CC(C)CCN(CCCNc1c2c(nc3cc(Cl)ccc13)CCCC2)CCC(C)C	72.1%	22.7%	21.8%	59.9%	73.9	66.7%	69.8%	71.4	4.03% (active)	44.5	23%	84.4%	59.4	56.8	82.8		83.4	57.8%	
COc1ccc(C(=O)n2nc(CC(=O)NCc3ccccc3)nc2N)cc1	115%	95.7%	96.2%	118%	108	108%	112%	105	101%	107	108%		105	101	93		108	111%	97.3
Cc1cn(C(=O)/C(Cl)=C(/Cl)C(=O)O)c2ccccc12	113%	97.9%	96.3%	112%	103	112%	111%	111	99.7%	105	110%		114	83.6	94	93.7	112	104%	106
CCN(CC)CCCOC(=O)Nc1ccccc1Cl	105%	99.6%	110%	109%	111	113%	94.7%	111	107%	111	103%	120%	107	96.1	109	97.6	116	105%	
COC(=O)CCCCCCCCC(C)c1ccc(C(C)=O)cc1 (stereo unspecified)	108%	92.3%	119%	111%	104	92.1%	101%	119	121%	103	101%	122%	107		116	98.2	130	111%	110
COc1cc(Cn2c(-c3ccccc3)cc3c2-c2oncc2CC3)cc(OC)c1	0.266% (active)	9.87% (active)	5.37% (active)	33.7%	30.6	-1.16% (active)	-11.9% (active)	55.4	0.789% (active)	15.3	-8.38% (active)	19.5%	18	19.2	31.6	27.3	50.1		
O=C(Nc1cccc([N+](=O)[O-])c1)NN1CCCCCC1	94.7%	84.1%	77.7%	113%	98.1	94%	86.9%	105	110%	90.4		105%	87.2	83.1	76.2	97.2	112	96%	95.6
